Measurements from the supplement of paper PMC6555819.

Assays:
Experiment in all cases: PBM binding z-score (relative to random genomic background probes); higher = stronger binding; sequences stand for … in GC…GCGATTGACAGCGTAGAATGAAGG
[1] = test system: FXR:RXRa (NR concentration 270 nM, RXRa partner concentration 90 nM)
Outline: (§1)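 Custom Agilent 4×180K protein-binding microarrays carried double-stranded probes, each with a 34-nt variable region. These regions held direct-repeat seeds, single-nucleotide variants, half-site ablations and random human genomic background sequences. Ligand-free nuclear receptor dimers were incubated on the arrays for 1 h, antibodies against each partner (one per run) detected binding, and scanned fluorescence was regression-normalized. Binding z-scores take the random background probes as reference.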

[2] = test system: LXRa:RXRa (NR concentration 270 nM, RXRa partner concentration 90 nM)
Outline: as §1

[3] = test system: LXRa homodimer (NR concentration 270 nM)
Outline: as §1

[4] = test system: LXRb:RXRa (NR concentration 270 nM, RXRa partner concentration 90 nM)
Outline: as §1

[5] = test system: LXRb homodimer (NR concentration 270 nM)
Outline: as §1

[6] = test system: PPARa:RXRa (NR concentration 270 nM, RXRa partner concentration 90 nM)
Outline: as §1

[7] = test system: PPARg:RXRa (NR concentration 180 nM, RXRa partner concentration 90 nM)
Outline: as §1

[8] = test system: PPARg:RXRa 270nM:90nM, anti-RXR (NR concentration 270 nM, RXRa partner concentration 90 nM)
Outline: as §1

[9] = test system: PPARg:RXRa 30nM:10nM, anti-RXR (NR concentration 30 nM, RXRa partner concentration 10 nM)
Outline: as §1

[10] = test system: PPARg:RXRa 90nM:30nM, anti-RXR (NR concentration 90 nM, RXRa partner concentration 30 nM)
Outline: as §1

Sequence: GGAATGAGGGCATTCGAGTTGATAGCATGGCGAT
- PBM binding z-score [1]: 1.71
- PBM binding z-score [2]: 2.3
- PBM binding z-score [3]: -0.453
- PBM binding z-score [4]: 0.478
- PBM binding z-score [5]: -0.43
- PBM binding z-score [6]: 2.13
- PBM binding z-score [7]: 1.46
- PBM binding z-score [8]: 1.52
- PBM binding z-score [9]: 0.439
- PBM binding z-score [10]: 1.05

Sequence: GATACAGTGTCAAGGCCAGAGTACGCGTATTGAT
- PBM binding z-score [1]: -0.101
- PBM binding z-score [2]: -0.189
- PBM binding z-score [3]: -0.775
- PBM binding z-score [4]: -0.147
- PBM binding z-score [5]: -0.421
- PBM binding z-score [6]: 0.43
- PBM binding z-score [7]: 0.593
- PBM binding z-score [8]: 0.129
- PBM binding z-score [9]: -0.172
- PBM binding z-score [10]: -0.0433

Sequence: CCGACTGGGCCAAGGTCATTGATCAGTCAAAGCA
- PBM binding z-score [1]: 2.94
- PBM binding z-score [2]: 2.76
- PBM binding z-score [3]: 0.884
- PBM binding z-score [4]: 2.65
- PBM binding z-score [5]: -1.02
- PBM binding z-score [6]: 3.83
- PBM binding z-score [7]: 2.29
- PBM binding z-score [8]: 3
- PBM binding z-score [9]: 0.61
- PBM binding z-score [10]: 2.11

Sequence: TCTCGGAGGACACGTAGGTCAGAGCTTTCCAGAG
- PBM binding z-score [1]: 0.6
- PBM binding z-score [2]: 0.395
- PBM binding z-score [3]: -0.0787
- PBM binding z-score [4]: 0.22
- PBM binding z-score [5]: -0.976
- PBM binding z-score [6]: 1.09
- PBM binding z-score [7]: 0.109
- PBM binding z-score [8]: 1.13
- PBM binding z-score [9]: 2.08
- PBM binding z-score [10]: 1.61

Sequence: ATCTATAGGTAAAAGTTCAGTGAATCCCGAGGAT
- PBM binding z-score [1]: 0.696
- PBM binding z-score [2]: 1.58
- PBM binding z-score [3]: 1.09
- PBM binding z-score [4]: 1.06
- PBM binding z-score [5]: 0.602
- PBM binding z-score [6]: 3.99
- PBM binding z-score [7]: 6.8
- PBM binding z-score [8]: 6.94
- PBM binding z-score [9]: 5.53
- PBM binding z-score [10]: 7.36

Sequence: CCTTACGGGTCACTCCAGGTAATAGCATCGGAGT
- PBM binding z-score [1]: 5.01
- PBM binding z-score [2]: 5.21
- PBM binding z-score [3]: 0.164
- PBM binding z-score [4]: 3.31
- PBM binding z-score [5]: 0.11
- PBM binding z-score [6]: 4.59
- PBM binding z-score [7]: 3.75
- PBM binding z-score [8]: 3.97
- PBM binding z-score [9]: 1.47
- PBM binding z-score [10]: 2.94

Sequence: CGTCCGAGGTCAGCAGGTCAGTGAAAGCGACGTG
- PBM binding z-score [1]: 6.67
- PBM binding z-score [2]: 4.61
- PBM binding z-score [3]: 0.517
- PBM binding z-score [4]: 3.78
- PBM binding z-score [5]: 0.00416
- PBM binding z-score [6]: 5.44
- PBM binding z-score [7]: 5.32
- PBM binding z-score [8]: 5.3
- PBM binding z-score [9]: 1.73
- PBM binding z-score [10]: 4.16

Sequence: ACTAGCAGGCCAAGTTTGGGTCACACAAACAAAG
- PBM binding z-score [1]: 0.341
- PBM binding z-score [2]: 0.408
- PBM binding z-score [3]: -0.252
- PBM binding z-score [4]: 1.17
- PBM binding z-score [5]: -0.354
- PBM binding z-score [6]: 1.85
- PBM binding z-score [7]: 0.563
- PBM binding z-score [8]: 0.793
- PBM binding z-score [9]: -0.154
- PBM binding z-score [10]: 0.0156

Sequence: CCTTACGGGTCATTCCAGGTTATAGCATCGGAGT
- PBM binding z-score [1]: 6.28
- PBM binding z-score [2]: 7.32
- PBM binding z-score [3]: 2.01
- PBM binding z-score [4]: 4.7
- PBM binding z-score [5]: 0.548
- PBM binding z-score [6]: 4.94
- PBM binding z-score [7]: 3.32
- PBM binding z-score [8]: 4.21
- PBM binding z-score [9]: 1.14
- PBM binding z-score [10]: 2.4

Sequence: ATATGTAGGTTACAGCCGGGTCATTCAGGCTATG
- PBM binding z-score [1]: 2.26
- PBM binding z-score [2]: 3.47
- PBM binding z-score [3]: 0.993
- PBM binding z-score [4]: 2.28
- PBM binding z-score [5]: 0.202
- PBM binding z-score [6]: 4.51
- PBM binding z-score [7]: 5.97
- PBM binding z-score [8]: 5.46
- PBM binding z-score [9]: 2.52
- PBM binding z-score [10]: 4.67

Sequence: AATACAAGGTCACTAGGCCAGAGTAGGTACGAAT
- PBM binding z-score [1]: 7.35
- PBM binding z-score [2]: 6.14
- PBM binding z-score [3]: 4.32
- PBM binding z-score [4]: 4.79
- PBM binding z-score [5]: 2.19
- PBM binding z-score [6]: 6.29
- PBM binding z-score [7]: 8.24
- PBM binding z-score [8]: 6.63
- PBM binding z-score [9]: 3.8
- PBM binding z-score [10]: 6.05

Sequence: CCTTACGGGTCACGAGGTTTTAGCACGACGAGCG
- PBM binding z-score [1]: 6.33
- PBM binding z-score [2]: 4.19
- PBM binding z-score [3]: -0.186
- PBM binding z-score [4]: 3.4
- PBM binding z-score [5]: -0.145
- PBM binding z-score [6]: 5.72
- PBM binding z-score [7]: 6.51
- PBM binding z-score [8]: 6.3
- PBM binding z-score [9]: 2.95
- PBM binding z-score [10]: 4.7

Sequence: ATCTCGAGGTAAGACTCAGTTCAGTGAAGAACGC
- PBM binding z-score [1]: 0.0769
- PBM binding z-score [2]: -0.0595
- PBM binding z-score [3]: -0.0445
- PBM binding z-score [4]: -0.053
- PBM binding z-score [5]: -0.194
- PBM binding z-score [6]: 0.0746
- PBM binding z-score [7]: 0.0104
- PBM binding z-score [8]: -0.287
- PBM binding z-score [9]: -0.212
- PBM binding z-score [10]: -0.236

Sequence: AGAACGAGGGCAATGAGTTGATAGCGCGGGTGGC
- PBM binding z-score [1]: 0.136
- PBM binding z-score [2]: 0.127
- PBM binding z-score [3]: -0.734
- PBM binding z-score [4]: -0.343
- PBM binding z-score [5]: -0.754
- PBM binding z-score [6]: 1.25
- PBM binding z-score [7]: 0.897
- PBM binding z-score [8]: 0.618
- PBM binding z-score [9]: -0.31
- PBM binding z-score [10]: 0.0829

Sequence: CTTCAAAGTTCAACTAAGGTAACGTAAAGCACGC
- PBM binding z-score [1]: 7.28
- PBM binding z-score [2]: 6.39
- PBM binding z-score [3]: 5.24
- PBM binding z-score [4]: 4.06
- PBM binding z-score [5]: 2.56
- PBM binding z-score [6]: 5.12
- PBM binding z-score [7]: 3.32
- PBM binding z-score [8]: 4.03
- PBM binding z-score [9]: 1.49
- PBM binding z-score [10]: 3.06

Sequence: CCTTACGGGTCACGAGGTTATCGCACGACGAGCG
- PBM binding z-score [1]: 6.89
- PBM binding z-score [2]: 4.91
- PBM binding z-score [3]: 0.648
- PBM binding z-score [4]: 4.02
- PBM binding z-score [5]: 0.0453
- PBM binding z-score [6]: 5.78
- PBM binding z-score [7]: 7.31
- PBM binding z-score [8]: 6.79
- PBM binding z-score [9]: 3.29
- PBM binding z-score [10]: 5.64

Sequence: CGAACTAGGTCAAGGACAGCGAATCTCCGCACGC
- PBM binding z-score [1]: 3.45
- PBM binding z-score [2]: 2.27
- PBM binding z-score [3]: 0.194
- PBM binding z-score [4]: 1.27
- PBM binding z-score [5]: -0.45
- PBM binding z-score [6]: 4.72
- PBM binding z-score [7]: 7.46
- PBM binding z-score [8]: 6.26
- PBM binding z-score [9]: 3.42
- PBM binding z-score [10]: 5.68

Sequence: ATCTCTAGGTAAGAGTTCAGTGAATCCCGAGGAT
- PBM binding z-score [1]: 0.291
- PBM binding z-score [2]: 1.13
- PBM binding z-score [3]: 0.982
- PBM binding z-score [4]: 0.873
- PBM binding z-score [5]: 0.69
- PBM binding z-score [6]: 3.22
- PBM binding z-score [7]: 5.23
- PBM binding z-score [8]: 6.11
- PBM binding z-score [9]: 4.98
- PBM binding z-score [10]: 6.44

Sequence: CAAACTAGGTCACTGAGGTCAAAGTCCGTGCGTA
- PBM binding z-score [1]: 6.44
- PBM binding z-score [2]: 5.9
- PBM binding z-score [3]: 5.56
- PBM binding z-score [4]: 5.66
- PBM binding z-score [5]: 1.56
- PBM binding z-score [6]: 6.2
- PBM binding z-score [7]: 9.39
- PBM binding z-score [8]: 7.91
- PBM binding z-score [9]: 5.72
- PBM binding z-score [10]: 7.61

Sequence: CGAACTAGGTCAAGGACAGTTAATCTCCGCACGC
- PBM binding z-score [1]: 3.29
- PBM binding z-score [2]: 2.36
- PBM binding z-score [3]: 0.153
- PBM binding z-score [4]: 1.58
- PBM binding z-score [5]: -0.0529
- PBM binding z-score [6]: 4.46
- PBM binding z-score [7]: 7.29
- PBM binding z-score [8]: 6.38
- PBM binding z-score [9]: 3.78
- PBM binding z-score [10]: 5.73

Sequence: TCTAGCAGGCCAGAGGGTCACTTAAGAGGTACGG
- PBM binding z-score [1]: 1.18
- PBM binding z-score [2]: 0.809
- PBM binding z-score [3]: -0.547
- PBM binding z-score [4]: 1.05
- PBM binding z-score [5]: -1.09
- PBM binding z-score [6]: 2.4
- PBM binding z-score [7]: 1.58
- PBM binding z-score [8]: 2.96
- PBM binding z-score [9]: 2.13
- PBM binding z-score [10]: 2.57

Sequence: CTACCAAGGTGAACAAGGTCATTGATTACTATTC
- PBM binding z-score [1]: 3.73
- PBM binding z-score [2]: 3.77
- PBM binding z-score [3]: 2.33
- PBM binding z-score [4]: 3.63
- PBM binding z-score [5]: -0.00581
- PBM binding z-score [6]: 3.92
- PBM binding z-score [7]: 2.24
- PBM binding z-score [8]: 2.85
- PBM binding z-score [9]: 0.479
- PBM binding z-score [10]: 1.65

Sequence: GCTGCTAGGTCAACTCATGGTCAGCTAAAGCTCG
- PBM binding z-score [1]: 4.3
- PBM binding z-score [2]: 2.9
- PBM binding z-score [3]: 0.227
- PBM binding z-score [4]: 2.29
- PBM binding z-score [5]: 0.577
- PBM binding z-score [6]: 3.73
- PBM binding z-score [7]: 2.73
- PBM binding z-score [8]: 3.12
- PBM binding z-score [9]: 0.277
- PBM binding z-score [10]: 1.79

Sequence: AGAATGAGGTTAAGATCATGGAAACAGAATACAT
- PBM binding z-score [1]: 2.01
- PBM binding z-score [2]: 1.71
- PBM binding z-score [3]: -0.0716
- PBM binding z-score [4]: 1.88
- PBM binding z-score [5]: -0.112
- PBM binding z-score [6]: 3.44
- PBM binding z-score [7]: 2.5
- PBM binding z-score [8]: 2.38
- PBM binding z-score [9]: 0.804
- PBM binding z-score [10]: 1.82
